Hits are enriched below; roughly 1.8% of the tested compounds scored in any of these assays.
Myeloid diff MLP: compounds promoting myeloid differentiation | ER-HoxA9 myeloid progenitors, lysozyme-GFP differentiation, flow cytometry | calls only at 10 µM | 360,000 compounds, 1% hits | AID 624256;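 active = normalized GFP-positive differentiation at or above the plate's own cutoff, the solvent-only control mean plus 3 SD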;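 note: cells exposed to compound for four days before flow analysis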
ABCB6 inh MLPCN: inhibitors of human ABC transporter ABCB6; Q9NP58; K562-ABCB6 porphyrin accumulation, flow cytometry, 1 h; hits give low values; fluorescence ratio to DMSO, % at 10 µM; 360,000 compounds, 0.19% hits; AID 602162;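 active = fluorescence ratio to DMSO below 75%, the collection mean minus 3 SD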;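 note: signal is porphyrin accumulated inside mitochondria; lower ratio means ABCB6 inhibition with less porphyrin fluorescence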
Target sequence (Q9NP58 whole entry, looked up): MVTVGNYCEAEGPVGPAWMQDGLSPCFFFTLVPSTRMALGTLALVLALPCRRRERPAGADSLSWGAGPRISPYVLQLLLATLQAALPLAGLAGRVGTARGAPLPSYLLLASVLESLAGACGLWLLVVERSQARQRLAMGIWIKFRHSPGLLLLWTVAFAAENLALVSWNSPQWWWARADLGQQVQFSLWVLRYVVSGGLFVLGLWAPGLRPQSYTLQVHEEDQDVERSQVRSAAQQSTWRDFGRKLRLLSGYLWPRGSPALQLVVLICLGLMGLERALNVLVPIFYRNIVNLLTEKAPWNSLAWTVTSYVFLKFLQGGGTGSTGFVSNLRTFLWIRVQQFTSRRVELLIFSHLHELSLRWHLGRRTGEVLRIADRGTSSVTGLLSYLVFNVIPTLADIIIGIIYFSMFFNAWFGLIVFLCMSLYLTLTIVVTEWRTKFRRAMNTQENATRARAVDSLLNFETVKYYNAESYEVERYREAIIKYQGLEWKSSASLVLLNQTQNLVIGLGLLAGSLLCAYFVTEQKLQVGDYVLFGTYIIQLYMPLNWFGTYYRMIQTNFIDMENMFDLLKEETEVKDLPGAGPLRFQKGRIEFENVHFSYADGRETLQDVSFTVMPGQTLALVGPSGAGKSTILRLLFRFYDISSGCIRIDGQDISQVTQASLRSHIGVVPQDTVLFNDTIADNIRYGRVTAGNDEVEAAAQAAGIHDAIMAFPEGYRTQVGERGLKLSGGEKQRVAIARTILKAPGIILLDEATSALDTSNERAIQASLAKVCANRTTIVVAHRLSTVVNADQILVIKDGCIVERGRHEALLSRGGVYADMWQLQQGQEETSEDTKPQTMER
Exocytosis inh: blocks lytic granule exocytosis; TALL-104 LAMP-1 surface exposure, flow cytometry; cells stimulated with thapsigargin and PMA; inhibition, % at 10 µM; 360,000 compounds, 0.66% hits; AID 651702;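 active = inhibition above about 55%, limit read from the data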
Myeloid diff: compounds promoting myeloid differentiation; 2,300 compounds, 2% hits; shares compounds with Myeloid diff MLP; ER-HoxA9 myeloid progenitors, GFP/Mac1 double-positive flow; calls only;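 active = share of green or green-and-red cells above 9 and 9% in run 1 or 4 and 3% in run 2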
GFP autofluor: flagged as fluorescent in myeloid differentiation counter-screen | shares compounds with Myeloid diff MLP | ER-HoxA9 myeloid progenitors, no estrogen, GFP autofluorescence flow cytometry; vehicle wells 0%, positive control 100% | fluorescence response, % (test concentration not listed) | 2,300 compounds, 7.4% hits | AID 651707;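 active = over 5% cells positive for green fluorescent reporter, or over 2% positive for both it and APC stain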
Numbers stand for hits; – = inactive; ? = inconclusive; · = no result given; + = active, no number.

SMILES	Myeloid diff MLP	ABCB6 inh MLPCN	Exocytosis inh	Myeloid diff	GFP autofluor
COCCN(C(=O)CSc1nnc(-c2ccccc2F)o1)c1c(N)n(Cc2ccccc2)c(=O)[nH]c1=O	–	–	–	·	·
COc1cc(/C=N\Nc2ccc([N+](=O)[O-])cc2)ccc1OCC(=O)Nc1ccc(C)c(C)c1	–	–	–	–	–
N#C/C(=C\c1ccc(-c2ccc([N+](=O)[O-])cc2)o1)C(=O)Nc1nc(-c2cccs2)cs1	+	–	–	–	–
O=C(NCCCCO)c1ccc2c3c(cccc13)CC2	–	–	–	·	·
Cc1ccc(S(=O)(=O)N2CCC(=O)N([C@H](COCc3ccc(Cl)cc3)Cc3ccccc3)CC2)cc1	–	–	–	·	·
CCOC(=O)c1c(C)oc2c1c1c(c3ccccc32)OCN(Cc2cccnc2)C1	–	–	–	·	·
COc1ccccc1NC(=O)N1CCN(c2ccccc2F)CC1	–	–	–	–	–
CCCOc1ccccc1OCC(=O)Nc1cc(Cl)ccc1-n1cncn1	–	–	–	·	·
CCCN1CCc2c(sc(NC(=O)CCS(=O)(=O)c3ccccc3)c2C(=O)OC)C1	–	–	–	·	·
CCC(COC)NCc1cn(-c2ccc(OC)cc2)nc1-c1cccc(F)c1 (stereo unspecified)	+	–	–	–	–
CS(=O)(=O)N1CCC(C(=O)Nc2ccccc2Cl)CC1	–	–	–	·	·
c1cc(SC2CCCCC2)cc(-c2nc3cnccn3c2NC2CCCCC2)c1	–	–	–	–	–
Cc1nc2nc(-c3ccco3)[nH]n2c(=O)c1C	–	–	–	–	–
Cc1nc(-c2ccc(Cl)cc2)sc1C1(C)CC(c2ccc(F)cc2)=NO1 (stereo unspecified)	–	–	–	·	·
COc1ccc(/C=N/NC(=O)c2ccc(NC(=O)c3cccc([N+](=O)[O-])c3)cc2)c(OC)c1	·	–	–	·	·
O=C(CCc1nc2ccccc2c(=O)[nH]1)Nc1ccccc1N1CCCCC1	–	–	–	·	·
COc1ccccc1NC(=O)Cn1c2ccccc2c2nc3n(c(=O)c21)CCS3	+	–	–	–	–
c1ccc(COc2ccc(-c3cc4nc(NCCOc5ccccc5)ccn4n3)cc2)cc1	–	–	–	·	·
Cc1cc(C(=O)N/N=C/c2cc([N+](=O)[O-])ccc2O)c2ccccc2n1	–	–	–	·	·
O=C(CN1CCN(S(=O)(=O)c2ccccc2)CC1)Nc1ccnn1C1CCCC1	–	–	–	·	·
O=C(COc1ccc2ccc(=O)oc2c1)Nc1cccc(S(=O)(=O)N2CCCCC2)c1	–	–	–	·	·
O=C(Nc1ccccc1)c1ccc2nc(-c3ccco3)c(-c3ccco3)nc2c1	–	–	–	–	–
CCCCNC(=O)CCC(=O)Nc1ccc2nc(N3CCC(C)CC3)cc(C)c2c1	–	–	–	–	–
CCOC(=O)c1cocc1C(=O)O	–	–	–	·	·
CC(Oc1cccc(Cl)c1)C(=O)Nc1nc(-c2ccccn2)cs1 (stereo unspecified)	+	–	–	–	–
SMILES	Myeloid diff MLP	ABCB6 inh MLPCN	Exocytosis inh	Myeloid diff	GFP autofluor
Clc1ccccc1-c1cccc2nccn12	–	–	–	·	·
O=C(c1ccc2c(c1)CCC2)N1CCN(Cc2ccccc2)CC1	–	–	–	·	·
C[C@@H]1CN([C@H](C)CO)C(=O)c2cc(C#CC3CCCCC3)cnc2O[C@H]1CN(C)Cc1cccnc1	–	–	–	–	–
Cc1cc(Nc2ccccc2)c2c([N+](=O)[O-])ccc(C)c2n1	–	–	?	–	–
CCN1/C(=C/c2cc[n+](CCCS(=O)(=O)[O-])c3ccccc23)Sc2ccccc21	+	–	–	–	14
CC1(C(=O)NCCC#N)CCN1C(=O)CC(c1ccccc1)c1ccccc1 (stereo unspecified)	–	–	–	·	·
Cc1cc(C)n(Cc2ccc(C(=O)O)o2)n1	–	·	–	·	·
CCOP(=O)(OCC)C(NC(=O)Nc1ccc(Cl)cc1)C(N)=O (stereo unspecified)	–	–	–	·	·
Cc1cc(N2CCCC2)ccc1/C=C1\NC(=S)N(C)C1=O	–	–	–	–	51.2
CC(C)CC(C(=O)N1CCc2ccccc2C1)N1C(=O)c2ccccc2C1=O (stereo unspecified)	–	–	–	·	·
O=C(NCc1ccccc1)C12CN(Cc3ccccc3)CC1C(c1cccc([N+](=O)[O-])c1)=NO2 (stereo unspecified)	–	–	–	–	–
CC(=O)Nc1sc(C)c(C)c1C(=O)OCC(=O)Nc1ccc(S(N)(=O)=O)cc1	+	–	–	–	–
O=C(NC1CCN(Cc2ccccc2)CC1)C1CCCN(c2nnc(-n3cccc3)s2)C1 (stereo unspecified)	–	–	–	–	–
COc1ccc(-n2nnnc2S(=O)(=O)Cc2ccc(C(=O)O)cc2)cc1	–	–	–	·	·
CC(=O)N1CCc2cc(S(=O)(=O)CCC(=O)Nc3ccc(Cl)cc3F)ccc21	?	–	–	·	·
COc1cc(CN(C)C)cc(C=O)c1O	–	–	–	·	·
Cc1ccccc1NC(=O)COC(=O)c1ccc(S(=O)(=O)N2CCCCCC2)cc1	–	–	–	·	·
COc1ccccc1C(=O)Nc1ccnn1C1CCN(C(=O)c2ccoc2C)CC1	–	–	–	·	·
NC(=O)CC(NC(=O)c1ccccc1)c1ccc(NCc2ccc(F)cc2)c([N+](=O)[O-])c1 (stereo unspecified)	+	–	–	–	–
CCC(=O)Nc1cccc(C(=O)/C=C/c2ccccc2)c1	–	–	–	–	–
O=C(NCCCc1ccc(F)cc1)C1CCC(=O)N(CCN2CCOCC2)C1 (stereo unspecified)	–	–	–	·	·
O=[N+]([O-])CC(c1ccccc1)c1c[nH]c2ccccc12 (stereo unspecified)	+	–	–	–	–
Cc1ccccc1NC(=O)c1sc2nc[nH]c(=O)c2c1C	–	–	–	–	–
CSc1ccc(CN2CCC(C)(Oc3ccc(F)cc3)C2)cc1 (stereo unspecified)	–	–	–	·	·
CC(=O)NNC(=O)CCC(=O)Nc1ccccc1	–	–	–	–	86.0
SMILES	Myeloid diff MLP	ABCB6 inh MLPCN	Exocytosis inh	Myeloid diff	GFP autofluor
CS(=O)(=O)N1CCC(C(=O)Nc2cc(Cl)c(Cl)cc2Cl)CC1	–	–	–	–	–
Cc1ccc(C2(C)NC(=O)N(CC(=O)Nc3cc(S(=O)(=O)N4CCCCC4)ccc3OC(C)C)C2=O)cc1 (stereo unspecified)	+	–	–	–	–
COc1ccc(CCNC(=O)c2cc3c(=O)n4ccccc4nc3n(CCCN3CCOCC3)c2=N)cc1	–	–	–	·	·
COc1ccc(-c2cc(N3CCN(CCO)CC3)n3nccc3n2)cc1	–	–	–	·	·
Cc1ccccc1N=Cc1cccc(O)c1O	–	–	–	·	·
COc1ccc(C2=Cc3ccccc3C(CC(=O)C3CC3)N2c2ccc(C#CCCO)cc2)cc1 (stereo unspecified)	–	–	–	·	·
COc1ccc(C(=O)Nc2ncc3c(n2)CC(C)CC3=O)cc1 (stereo unspecified)	–	–	–	·	·
Oc1ccc2ccccc2c1C=NC1CCCCC1	–	–	–	·	·
CCN(CC)C(=O)C1=C(C)N(Cc2ccc(C(C)(C)C)cc2)C(=O)C(CC(=O)NCCCN(C)C)C1 (stereo unspecified)	–	–	–	–	–
CCN1C(=O)/C(=C/c2cn(C)nc2C)SC1=S	–	–	–	·	·

Bioassay records deposited in PubChem BioAssay by NMMLSC.
